Measurements from PubChem BioAssay AID435003 (Sanford-Burnham Center for Chemical Genomics, 2010).
The campaign covered roughly 330,000 compounds. About 1,700 (0.52%) were called active. No stated cut-off is given here; in the data, active means inhibition above about 50%; inactive means the rest. The full list was thinned out, with actives kept by preference.

experiment: lowers stimulated NF-kB reporter luminescence – cell-based, uHTS, TCR NF-kB activation inhibitor project, primary screen (AID 435003); conditions: Jurkat, PMA/ionomycin-induced NF-kB luciferase reporter, at 4 µM, active compounds read high

SMILES	inhibition
CC1Cc2cc(/C(O)=C3\C(=O)C(=O)N(Cc4cccnc4)C3c3ccccc3F)ccc2O1 (configuration not stated)	-14.7% (inactive)
CCC(C)c1ccc(NC(=S)NCc2ccccn2)cc1 (configuration not stated)	-14.5% (inactive)
O=C1Oc2ccccc2C(=O)/C1=C/c1ccccc1O	8.95% (inactive)
O=C(NC(Nc1nc2ccc([N+](=O)[O-])cc2s1)(C(F)(F)F)C(F)(F)F)c1ccccc1	72.3% (active)
Cc1cccc(NC(=O)c2cc(S(=O)(=O)N3CCC4(CC3)OCCO4)ccc2F)c1	4.99% (inactive)
COc1ccc(Cc2cc(-c3ccc(F)cc3)n[nH]c2=O)cc1	-2.24% (inactive)
NC(N)=N/N=C/c1ccc(OCc2ccc(Cl)cc2Cl)cc1	59% (active)
CC(=O)c1ccc(Oc2cc(C)nc(-n3nc(C)cc3C)n2)cc1	51.8% (active)
COc1cc(C(=S)NC2CCCCC2)ccc1O	-4.8% (inactive)
O=C(c1c(F)cccc1Cl)N1CCN(S(=O)(=O)c2ccc3c(c2)OCCCO3)CC1	-0.00048% (inactive)
O=C(O)CCCCCNc1ncnc2ccc(Br)cc12	5.8% (inactive)
COc1ccc(CS(=O)/C(Cl)=C(/Cl)C(=O)Nc2ccc(OC)nc2)cc1 (configuration not stated)	99.4% (active)
O=C(CN1C(=O)c2ccccc2S1(=O)=O)NC1CCCCC1	-1.51% (inactive)
CC1(C)CC(N2CCN(C(c3ccccc3)c3ccccc3)CC2)=CC(=[N+]2CCCCC2)C1	83.2% (active)
Nc1c(-c2ccc(F)cc2)cnn1C1CCS(=O)(=O)C1 (configuration not stated)	-7.3% (inactive)
CCOc1ccccc1OCCCNCc1ccccc1	-8.28% (inactive)
CCC(C)NC(=O)C1c2ccccc2C(=O)N1Cc1ccccc1 (configuration not stated)	-0.632% (inactive)
CC(C)n1cnc2c(Nc3cccc(Cl)c3)nc(N(CCO)CCCO)nc21	-12% (inactive)
CCOc1cc(C(=O)N2CCc3cc(OC)c(OC)cc3C2)ccc1OC(F)F	78.8% (active)
Cc1c(NC(=O)Nc2ccccc2Cl)sc(=S)n1C	10.9% (inactive)
Cc1cc(C)n(-c2ccc(C(=O)O)cc2[N+](=O)[O-])n1	-2.8% (inactive)
Cc1cc(C(=O)NC2CCCc3c2cnn3-c2cccc(C)c2C)c(C)o1 (configuration not stated)	29.7% (inactive)
COc1ccc(CC(=O)NCc2nnc(SCC(=O)Nc3nccs3)n2C)cc1	-0.699% (inactive)

SMILES	inhibition
O=C(CS(=O)(=O)Cc1ccccc1)Nc1cccnc1	7.62% (inactive)
CCCOC(=O)c1[nH]c2c(c1C)C(=O)CC(c1cccs1)C2 (configuration not stated)	60.8% (active)
Cc1ccc(-n2c(=O)cc(N3CCN(Cc4ccccc4)CC3)[nH]c2=O)cc1	1.04% (inactive)
CCNC(=S)N(CCc1c(C)[nH]c2ccc(C)cc12)Cc1ccco1	-0.351% (inactive)
COC(=O)C1=NNC2(c3ccc(C)cc3)C(=O)N(c3cccc(C)c3C)C(=O)C12 (configuration not stated)	-13.7% (inactive)
COc1ccc(NC(=O)C(C)N2c3cccc4cccc(c34)S2(=O)=O)c(OC)c1 (configuration not stated)	21.7% (inactive)
Cc1ccc(S(=O)(=O)N(C)C)cc1NC(=O)c1n[nH]c(=O)c2ccccc12	-17.4% (inactive)
CSc1ccc(NC(=O)N2CC(C)OC(C)C2)cc1 (configuration not stated)	21.7% (inactive)
O=C(Nc1ccc(Cl)cc1)C1c2cccc[n+]2CC(=O)N1Cc1ccc2c(c1)OCO2 (configuration not stated)	-3.1% (inactive)
Cc1ccc(S(=O)(=O)c2nc(-c3cccs3)oc2NCc2cccnc2)cc1	-3.33% (inactive)
COc1cccc(/C=N/NC(=O)c2[nH]nc3c2CCc2ccccc2-3)c1O	60.8% (active)
CSc1nc(-c2ccccc2)nc(C(Cl)Cl)n1	11% (inactive)
CC1(C)CN(c2ccc(-c3ccnc4ncnn34)cc2)C1=O	-3.78% (inactive)
COCCn1cnc2c1c(=O)n(Cc1ccc(Br)cc1)c(=O)n2Cc1ccccc1	11% (inactive)
Cc1c(/C=N/N2C(=O)C3C4C=CC(C4)C3C2=O)c2ccccc2n1C (configuration not stated)	-10.4% (inactive)
N=c1c2c(-c3ccccc3)c(-c3ccccc3)n(Cc3ccccc3)c2ncn1CCCO	58.6% (active)
CCN1C(=O)/C(=C2\SC(N3CCCCC3)=NC2=O)c2ccccc21	-33.7% (inactive)
Cc1cc(C)cc(NC(=O)N2CCC(NC(=O)c3ccc(F)cc3)CC2)c1	-8.05% (inactive)
CCOc1ccc2[nH]c3nc(SCC(=O)NC4CCCC4)nnc3c2c1	59% (active)
CCOC(=O)c1ccc(NC(=O)Cn2cnc3cc(C)c(C)cc32)cc1	66.1% (active)
Cc1onc(-c2ccc(Cl)cc2)c1-c1ccnn1S(=O)(=O)c1ccc(Cl)cc1	9.53% (inactive)
COc1ccc(C(=O)NC2CCCc3c2cnn3-c2cccc(C)c2C)c(OC)n1 (configuration not stated)	29.1% (inactive)
CCCN(CC1CC1)C(=O)COC(=O)c1ccc(C)cc1O	-1.18% (inactive)

SMILES	inhibition
COc1ccc(NC(=O)/C(Cl)=C(/Cl)S(=O)Cc2ccc(C)cc2)cn1 (configuration not stated)	91.6% (active)
COc1ccc(CCNC(=O)c2cnc(Cl)c(Cl)c2)cc1	-35.5% (inactive)
C[C@H](CO)N1C[C@H](C)[C@@H](CN(C)C(=O)NC2CCCCC2)Oc2ccc(NC(=O)c3ccncc3)cc2C1=O	7.62% (inactive)
CC1CN(C2CCN(C(=O)COc3ccccc3)CC2)CC(C)O1 (configuration not stated)	-5.33% (inactive)
CC(=O)NCC(=O)NC1CCCc2c1cnn2-c1ccccc1F (configuration not stated)	-8.3% (inactive)
N/C(=N\OC(=O)c1ccc2c(c1)OCO2)c1ccc(Br)cc1	-102% (inactive)
Cc1ccc2nc(-c3ccncc3)cc(C(=O)Nc3ccc(OC(F)F)cc3)c2c1	53.6% (active)
C=CCn1c(SCC(=O)NCCCO)nc2sc3c(c2c1=O)CCC3	6.01% (inactive)
CCOC(=O)[C@H]1[C@H]2COc3ccc(OC)cc3[C@@H]2N2C(=O)c3ccc(F)cc3NC(=O)[C@@]12C	-10.9% (inactive)
O=C(NC(C(=O)NCCN1CCOCC1)C12CC3CC(CC(C3)C1)C2)C1CCCCC1 (configuration not stated)	-4.81% (inactive)
c1ccc(-n2cccc2)c(N2CCCCC2)c1	6.35% (inactive)
COc1ccccc1NC(=O)C1CCCN1S(=O)(=O)c1ccc(Cl)cc1 (configuration not stated)	-8.88% (inactive)
Cc1cc(N/N=C\c2ccc(Br)cc2)nc(-n2nc(C)cc2C)n1	27.2% (inactive)
O=C(NCc1ccccc1)C(=O)NCC1OCCN1S(=O)(=O)c1ccc(Br)cc1 (configuration not stated)	13.9% (inactive)
Brc1ccc2ncnc(NCc3cccnc3)c2c1	28.6% (inactive)
CCc1ccc(NC2Nc3cc(C)nn3S2)cc1 (configuration not stated)	-76.8% (inactive)
Cc1cccc(CNS(=O)(=O)c2ccc(-c3cnc(C4CC4)o3)cc2)c1	5.99% (inactive)
CCOC(=O)c1cccc(NC(=O)C2CCN(c3ncnc4c3nc3n4CCCCC3)CC2)c1	12.1% (inactive)
COc1ccc(CNS(=O)(=O)c2cc(-c3cc(C)no3)ccc2C(C)C)cc1	50.9% (active)
COc1ccccc1C(=O)Nc1ccc(OCc2nnc3c4ccccc4c(C)nn23)cc1	15.2% (inactive)
CCN1CCN(c2ccc(NC(=O)c3cnccn3)cc2)CC1	-79.3% (inactive)
CCN(CC)CCn1cnc2c1c(=O)[nH]c(=O)n2Cc1ccccc1	-2.97% (inactive)
CC(=O)Nc1ccc(S(=O)(=O)NCC(=O)OCC(=O)c2ccc[nH]2)cc1	2.52% (inactive)

SMILES	inhibition
CCCOc1ccc(C2NC(=O)NC(c3ccccc3)=C2C(C)=O)cc1OCC (configuration not stated)	2.86% (inactive)
CC(=O)c1cc(-c2ccccc2)[nH]c1N1CCCC1	8.23% (inactive)
CCOc1ccc(NC(=O)CCS(=O)(=O)c2ccc3c(c2)CCCN3C(=O)CC)cc1	-12% (inactive)
Cc1ccc(NC(=O)NNC(=O)c2sccc2-n2cccc2)cc1	6.7% (inactive)
CC(=O)Nc1ccc(Nc2c3ccccc3nc3ccccc23)cc1	61.6% (active)
Nc1cccnc1Sc1ccccc1	3.25% (inactive)
O=c1[nH]snc1-c1c(Cl)cccc1Cl	11.2% (inactive)
C/C(CC(O)(/C=N/O)c1ccccc1)=N\O (configuration not stated)	-6.87% (inactive)
COc1ccc(C(=O)N2CCN(c3ccc(C(C)=O)cc3F)CC2)cc1S(=O)(=O)NC1CC1	-20.9% (inactive)
CC(=O)Nc1ccc(Nc2cc(C)nc(Nc3ccc(NC(C)=O)cc3)n2)cc1	-8.27% (inactive)
Cc1c(C)c2cc3c4c(oc3c(C)c2oc1=O)CCCC4	-27.9% (inactive)
COc1ccc(N2CC(NS(=O)(=O)c3ccc4ccccc4c3)CC2=O)cc1 (configuration not stated)	4% (inactive)
CC(C)Oc1ccc(C(=O)NC(C)(C)CO)cc1	-5.78% (inactive)
CC1=Nn2c(nnc2-c2ccccc2)SC1	-7.08% (inactive)
COc1ccccc1N1CCN(C(=O)c2cc(=O)c3cc(C)cc(C)c3o2)CC1	64.2% (active)
O=C1CC(N2CCN(C(c3ccccc3)c3ccccc3)CC2)C(=O)N1 (configuration not stated)	4.97% (inactive)
Cc1ccc2nc(-c3ccccn3)cc(C(=O)Nc3ccc4c(c3)OCO4)c2c1	11.1% (inactive)
CC(C)(C)NS(=O)(=O)CC12CCC(CC1=O)C2(C)C (configuration not stated)	-14% (inactive)
COC(=O)Cn1cnc2scc(-c3ccc(C)c(C)c3)c2c1=O	11.8% (inactive)
COc1ccc2[nH]c(C(=O)N/N=C/c3cc(OC)c(OC)c(OC)c3)cc2c1	17.7% (inactive)
Nc1nonc1-c1nc2ccccc2n1Cc1ccc(F)cc1	1.66% (inactive)
CC1CCCN(C(=O)CN2C(=O)c3ccccc3S2(=O)=O)C1 (configuration not stated)	-25% (inactive)
O=c1cc(-c2ccccc2)[nH]c2cc(F)ccc12	61.5% (active)
